Here are results for 14 compounds from PubChem BioAssay.

The nature of assay [1]: inhibitors of TNFa-induced NFkB p65 translocation, primary screen, imaging, HUVEC, MLSMR starter and 10KST1 sets (AID 438;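 active means inhibition above 20% together with a positive visual image hit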;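 further: compound added about 3h40 before a 20 min TNFalpha stimulation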;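 on inhibition: signal is the nuclear over cytoplasmic p65 intensity ratio per well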). The settings on record: HUVEC TNFa-induced p65 nuclear translocation; cell count: measured here: nuclei count (cytotoxicity indicator), at 2.08 µM; inhibition: at 2 µM, stronger effect = higher value, 0% TNFa-plus-vehicle, 100% no-TNFa wells.
The nature of assay [2]: inhibitors of mutant huntingtin aggregation, primary screen, imaging, exon1htt(103Q)mCFP cells, high-content imaging (AID 483;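 active means visual image review flags a hit and inhibition of aggregation exceeds 20%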;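 further: compound exposure lasted 3 days before fixation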;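 on nuclei count: percent of the per-plate median nuclei count of sample wells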). The settings on record: exon1htt(103Q)mCFP cell line, aggregate imaging, at 2 µM; inhibition of aggregation: stronger effect = higher value; nuclei count: measured here: cell count, toxicity.
A short description of assay [3]: inhibitors of E-selectin induction by TNFa, primary screen, imaging, HUVEC, immunofluorescence, MLSMR starter and 10KST1 sets (AID 487).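 On inhibition: signal is fraction of cell area covered by stained E-selectin grains.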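 On nuclei count: 100% = median nuclei count of all wells on the same plate.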 The settings on record: HUVEC TNFalpha-induced E-selectin immunofluorescence imaging, at 2 µM; inhibition: stronger effect = higher value; nuclei count: measured here: cell number, toxicity.
Assay [4] has as its target Voltage-gated potassium channel subunit beta-2 (Rattus norvegicus) (UniProt P62483). Description: KvBeta enzyme negative modulators, primary screen, biochemical, NADPH fluorescence (AID 622;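 active means fluorescence slope higher than the sample average by over 3 SD, cut at about -0.22 in these data, passing the limit was not always enough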;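 further: slope of raw intensity against log time taken from 70 to 1610 s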). The settings on record: recombinant KvBeta, 4-cyanobenzaldehyde reduction, at 10 µM, stronger effect = higher value.
For assay [5] the target is unchanged. Put plainly: KvBeta positive modulators, primary screen, biochemical, NADPH fluorescence (AID 623;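 active means NADPH fluorescence slope more negative than the mean of all samples by about 3 SD, 99.7% confidence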;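 further: fluorescence intensity change per second fitted from 20 to 320 s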). The conditions noted are these: Recombinant KvBeta, NADPH fluorescence decrease slope, 10 min; at 10 µM; stronger effect = lower value.
The target in assay [6] is Alpha-2C adrenergic receptor (Homo sapiens) (UniProt P18825). Put plainly: modulators of alpha2C/GIRK thallium flux, primary screen, cell-based, HEK293 alpha2C/GIRK1/2 (AID 624;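 active means fluorescence slope after compound addition differing from the mean of all screened samples at 99.7% confidence, in either direction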;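 further: slope of fluorescence ratio to pre-addition baseline per second over 15 to 24 s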). The settings on record: thallium flux BTC fluorescence, at 10 µM, actives lie on both sides.
Assay [7] can be described thus: inhibitors of Sendai virus-induced IRF3 signaling, primary screen, TLR/RLR signaling modifier project, cell-based, Sendai virus stimulus, luciferase, 10K MLSCN set (AID 602276;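 active means inhibition at or above 50% at 10 µM; inactive means inhibition below 50%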;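 further: firefly luciferase from ISG56 promoter only with Renilla not read in this screen; 0% = Sendai virus plus DMSO and 100% = medium plus DMSO without virus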). The conditions noted are these: HEK293 RL24 IRF3 luciferase reporter, at 10 µM, stronger effect = higher value. In general terms: A reporter such as luciferase makes a cellular process visible.
A short description of assay [8]: inhibitors of poly I:C-induced TLR3 signaling, primary screen, cell-based, poly I:C stimulus, luciferase, 10K MLSCN set (AID 602277;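 active means inhibition of the reporter signal at or above 50%; inactive means inhibition below 50%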). The conditions noted are these: HEK293-TLR3 RL24 IRF3 luciferase reporter, at 10 µM, stronger effect = higher value.

The term inhibition denotes the relative decrease from the control value, in per cent.

Molecules are shown by their SMILES. The source made the active and inactive calls.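 How the source made its calls, unless noted: active means visually confirmed hit in the image check and inhibition above 20%; inconclusive means visually confirmed hit but inhibition not above 20%; inactive means no visual hit in the image check.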

Sequence of Voltage-gated potassium channel subunit beta-2 (Rattus norvegicus) (P62483 whole entry, looked up): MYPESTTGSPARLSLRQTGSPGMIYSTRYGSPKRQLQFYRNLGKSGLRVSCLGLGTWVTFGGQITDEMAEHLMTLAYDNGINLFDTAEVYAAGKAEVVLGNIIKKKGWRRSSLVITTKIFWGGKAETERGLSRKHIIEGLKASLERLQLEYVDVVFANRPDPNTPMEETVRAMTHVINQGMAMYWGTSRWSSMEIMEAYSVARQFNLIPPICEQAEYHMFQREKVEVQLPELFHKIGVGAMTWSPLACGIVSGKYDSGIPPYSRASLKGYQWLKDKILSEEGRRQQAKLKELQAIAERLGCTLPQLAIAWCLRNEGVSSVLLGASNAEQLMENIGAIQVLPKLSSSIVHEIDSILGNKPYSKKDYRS
Sequence of Alpha-2C adrenergic receptor (Homo sapiens) (P18825 whole entry, looked up): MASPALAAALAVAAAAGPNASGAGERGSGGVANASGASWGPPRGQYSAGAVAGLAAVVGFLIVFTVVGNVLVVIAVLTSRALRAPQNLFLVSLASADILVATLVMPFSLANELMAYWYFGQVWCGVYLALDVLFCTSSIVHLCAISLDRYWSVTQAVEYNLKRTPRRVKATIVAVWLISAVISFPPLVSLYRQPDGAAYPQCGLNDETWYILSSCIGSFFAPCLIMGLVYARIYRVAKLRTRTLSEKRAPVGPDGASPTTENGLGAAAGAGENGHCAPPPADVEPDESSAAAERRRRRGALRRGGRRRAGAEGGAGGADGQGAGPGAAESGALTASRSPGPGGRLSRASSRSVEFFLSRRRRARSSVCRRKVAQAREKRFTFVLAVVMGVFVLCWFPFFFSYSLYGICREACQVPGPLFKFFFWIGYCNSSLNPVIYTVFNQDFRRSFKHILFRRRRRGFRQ

As to `CC1(C)CC(=O)c2cnc(NC(=O)CCc3ccccc3)nc2C1`, the cell count in assay [1] was determined as 608. For the same compound, the inhibition was -15.9% (inactive) in assay [1], -24.7% (inactive) in assay [3], 14.3% (inactive) in assay [7] and 33% (inactive) in assay [8]. For the same compound, the inhibition of aggregation in assay [2] was -15.3% (inactive). For the same compound, the nuclei count in assay [2] was determined as 112%; in assay [3], 119%. Further, in assay [4], the fluorescence slope is -0.365 (inactive). The NADPH fluorescence slope in assay [5] was 9.1e-06 (inactive). The slope in assay [6] was 0.00293 (inactive).
Take `O=C(CN1C(=O)NC2(CCCCC2)C1=O)Nc1ccc(S(=O)(=O)N2CCOCC2)cc1`: the cell count in assay [1] was found to be 460. The inhibition in assay [1] was 5.2% (inactive); in assay [3] it was 29.7% (inactive); in assay [7] it was 9.77% (inactive); in assay [8], 34.3% (inactive). Further, the inhibition of aggregation in assay [2] is -2.3% (inactive). Also, the results for the nuclei count in assay [2] and in assay [3] were 93.7% and 96.2%, respectively. Besides, the fluorescence slope in assay [4] was -0.49 (inactive). In addition, the NADPH fluorescence slope in assay [5] was -7.9e-06 (inactive). Moreover, the slope in assay [6] is 0.00589 (inactive).
For the compound `CN(C)CCCNC(=O)c1ccc(CN(c2ccccc2)S(C)(=O)=O)cc1`, in assay [1], the cell count worked out at 641. Further, the inhibition in assay [1] was 1% (inactive); in assay [3], 25.8% (inactive); in assay [7] it was 8.82% (inactive); in assay [8] it was 24.2% (inactive). Besides, the inhibition of aggregation in assay [2] was -1.7% (inactive). Moreover, the nuclei count amounted to 101% in assay [2] and 84.7% in assay [3]. For the same compound, the fluorescence slope in assay [4] is -0.43 (inactive). In addition, the NADPH fluorescence slope in assay [5] was -0.000115 (inactive). In assay [6], the slope was 0.00575 (inactive).
In the case of `C=CCn1c(SCC2=C(C(=O)OCC)C(C)NC(=O)N2)nnc1C1CCCCC1` (centres undefined), the cell count in assay [1] was 468. Besides, the inhibition is 6% (inactive) in assay [1], -85.9% (inactive) in assay [3], 14.6% (inactive) in assay [7] and 27.1% (inactive) in assay [8]. In addition, in assay [2], the inhibition of aggregation is 4.5% (inactive). Moreover, the nuclei count in assay [2] came to 113%; in assay [3] it was 121%. Further, the fluorescence slope in assay [4] was -0.469 (inactive). In addition, the NADPH fluorescence slope in assay [5] is 5.7e-05 (inactive). In addition, the slope in assay [6] was 0.00672 (inactive).
Consider `CN(c1ccccc1C(=O)N1CCN(c2cccc(Cl)c2)CC1)S(C)(=O)=O`, for which the cell count in assay [1] is 313. The inhibition in assay [1] is -1.9% (inactive); in assay [3], 18.2% (inactive); in assay [7] it was 6.88% (inactive); in assay [8], 8.69% (inactive). Further, the inhibition of aggregation in assay [2] is 3.7% (inactive). Further, the results for the nuclei count in assay [2] and in assay [3] were 101% and 120%, respectively. In addition, the fluorescence slope in assay [4] was -0.432 (inactive). The NADPH fluorescence slope in assay [5] was -2.5e-05 (inactive). Further, the slope in assay [6] was 0.0047 (inactive).
For `Cc1nc2c(-c3ccccc3)c(C)nn2c(C)c1CCC(=O)O`, the cell count in assay [1] is 586. Also, the inhibition was 6.1% (inactive) in assay [1], -61.1% (inactive) in assay [3], 13.6% (inactive) in assay [7] and 20% (inactive) in assay [8]. In addition, in assay [2], the inhibition of aggregation was 8.1% (inactive). The values for the nuclei count in assay [2] and in assay [3] were 73% and 103%, respectively. For the same compound, the fluorescence slope in assay [4] is -0.492 (inactive). In addition, in assay [5], the NADPH fluorescence slope is -2.4e-05 (inactive). Further, the slope in assay [6] is 0.00603 (inactive).
Consider `O=C(Nc1ncnc2sc3c(c12)CCC3)c1ccco1`, for which the cell count in assay [1] was found to be 289. For the same compound, the inhibition was -1.6% (inactive) in assay [1], -12.5% (inactive) in assay [3], -7.87% (inactive) in assay [7] and -0.691% (inactive) in assay [8]. Besides, the inhibition of aggregation in assay [2] is 0.8% (inactive). In addition, the nuclei count is 75.8% in assay [2] and 118% in assay [3]. In addition, the fluorescence slope in assay [4] is -0.327 (inactive). The NADPH fluorescence slope in assay [5] is -4.2e-05 (inactive). Further, the slope in assay [6] is 0.00564 (inactive).
`Cc1cc(Cl)cc2c1NC(=O)[C@]21[C@@H]2C(=O)N(Cc3ccccc3)C(=O)[C@@H]2[C@@H]2CCCN21`: in assay [1], the cell count was found to be 556. Besides, the inhibition in assay [1] was -18.1% (inactive); in assay [3], -65.1% (inactive); in assay [7] it was 15.5% (inactive); in assay [8] it was 27.9% (inactive). Also, in assay [2], the inhibition of aggregation is -7.5% (inactive). Further, the nuclei count worked out at 115% in assay [2] and 107% in assay [3]. Moreover, the fluorescence slope in assay [4] was -0.619 (inactive). Besides, the NADPH fluorescence slope in assay [5] was -3.2e-05 (inactive). In assay [6], the slope was 0.00523 (inactive).
As for `COCc1ccccc1Cn1cnc2c1c(=O)n(C)c(=O)n2C`, in assay [1], the cell count came to 346. Further, the inhibition was 2% (inactive) in assay [1], 25.6% (inactive) in assay [3], 2.14% (inactive) in assay [7] and 12.6% (inactive) in assay [8]. Besides, the inhibition of aggregation in assay [2] was -1.8% (inactive). The nuclei count in assay [2] was determined as 107%; in assay [3], 112%. Besides, the fluorescence slope in assay [4] was -0.469 (inactive). Further, the NADPH fluorescence slope in assay [5] was -3.6e-05 (inactive). Moreover, the slope in assay [6] was 0.00626 (inactive).
With `c1ccc(Cc2nn3c(Cn4cnc5ccccc54)nnc3s2)cc1`, the cell count in assay [1] stood at 415. For the same compound, the inhibition in assay [1] was 1.4% (inactive); in assay [3], -19.6% (inactive); in assay [7], 15.8% (inactive); in assay [8] it was -2.79% (inactive). For the same compound, in assay [2], the inhibition of aggregation was 9.2% (inactive). The nuclei count in assay [2] worked out at 80.7%; in assay [3] it was 91.6%. For the same compound, the fluorescence slope in assay [4] was -0.512 (inactive). Further, the NADPH fluorescence slope in assay [5] is -5.6e-05 (inactive). Besides, the slope in assay [6] was 0.00479 (inactive).
On to `O=c1cc(CSc2ccccn2)c2ccccc2[nH]1`, for which the cell count in assay [1] worked out at 446. Moreover, the inhibition in assay [1] was 1.4% (inactive); in assay [3] it was -59.6% (inactive); in assay [7], 10.1% (inactive); in assay [8], 18.8% (inactive). In addition, in assay [2], the inhibition of aggregation was 9.1% (inactive). Moreover, the results for the nuclei count in assay [2] and in assay [3] were 74.9% and 128%, respectively. Further, in assay [4], the fluorescence slope was -0.578 (inactive). Moreover, the NADPH fluorescence slope in assay [5] was -3e-05 (inactive). Also, the slope in assay [6] is 0.00572 (inactive).
On to `C/C(N)=C(/C#N)C(=O)COC(=O)c1cc(C)n(-c2ccc(F)cc2)c1C`, for which the cell count in assay [1] was found to be 717. In addition, the inhibition in assay [1] is 10.2% (inactive); in assay [3], -93.8% (inactive); in assay [7] it was 15.2% (inactive); in assay [8] it was -211% (inactive). The inhibition of aggregation in assay [2] is 2.4% (inactive). Moreover, the values for the nuclei count in assay [2] and in assay [3] were 116% and 146%, respectively. Also, in assay [4], the fluorescence slope was -0.487 (inactive). Also, the NADPH fluorescence slope in assay [5] was 1.6e-05 (inactive). Further, the slope in assay [6] is 0.00428 (inactive).
On to `Cc1c(NC(=O)CSc2nnc3sc4ccccc4n23)c(=O)n(-c2ccccc2)n1C`, for which the cell count in assay [1] worked out at 655. The inhibition in assay [1] is 1% (inactive); in assay [3], -24.3% (inactive); in assay [7], 19.4% (inactive); in assay [8] it was 24.6% (inactive). Also, the inhibition of aggregation in assay [2] was 16.2% (inactive). Further, the nuclei count in assay [2] was 98.3%; in assay [3], 101%. Besides, the fluorescence slope in assay [4] is -0.555 (inactive). Further, the NADPH fluorescence slope in assay [5] was 6.7e-05 (inactive). The slope in assay [6] is 0.00649 (inactive).
Turning to `Cc1cccc(N=C2NC(=O)CS2)c1C`, the cell count in assay [1] is 333. Moreover, the inhibition is -0.6% (inactive) in assay [1], 3.7% (inactive) in assay [3], 20.6% (inactive) in assay [7] and 22.9% (inactive) in assay [8]. Further, the inhibition of aggregation in assay [2] was -5.7% (inactive). The results for the nuclei count in assay [2] and in assay [3] were 109% and 93.9%, respectively. Further, in assay [4], the fluorescence slope is -0.499 (inactive). Besides, in assay [5], the NADPH fluorescence slope was -3.3e-05 (inactive). Further, the slope in assay [6] was 0.00501 (inactive).
